Measurements from PubChem BioAssay AID686979 (National Center for Advancing Translational Sciences (NCATS), 2013).
About 50,000 (12%) of roughly 420,000 compounds were called active. Not shown: some 26% with an inconclusive outcome. This is one part of a sample in which actives are shown more often than they occur. Values without a mark were called inactive. Calls come from the whole dose curve; as a rule, active = well fitted inhibition curve with a large enough effect; inconclusive = small, poorly fitted or top-dose-only effect; inactive = flat fitted curve, though single readings scatter.

Experiment: qHTS for Inhibitors of human tyrosyl-DNA phosphodiesterase 1 (TDP1): qHTS in cells in presence of CPT; note: nearly all actives have a fitted effect of over 55% in size
Conditions: chicken DT40 Tdp1-/-;hTDP1 cells + 20 nM CPT, ATP luminescence, 48 h; series mostly up to 46.2 µM; activity change, negative = growth inhibition: at the top concentration
In short: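 Chicken DT40 Tdp1-/- cells complemented with human TDP1, 400 cells/well, exposed to compounds plus 20 nM camptothecin for at least 48 h at 37 C; viability read as ATP content by CellTiter-Glo luminescence.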
% is set by controls: 0 for no effect and ±100 for the full control effect; potency is the fitted concentration of half-maximal effect.

Compound | activity change, negative = growth inhibition [%] | Potency
Cc1cc(Cl)ccc1C(=O)C1CCCN(C(=O)c2ccc3c(c2)OCO3)C1 (stereo unspecified) |  | 10.3 µM (active)
CCOC(=O)C1CCN(CCC(=O)Nc2cccc(C)c2)CC1 | -5.96 | 
CC(=O)c1ccc(NC(=O)CSc2nnc(NC(=O)Nc3ccccc3)s2)cc1 | -18.4 | 
CCOc1ccc(NC(=O)CC2C(=O)N(c3cccc(OC)c3)C(=O)N2C2CCCCC2)cc1 (stereo unspecified) | -29 | 
CN(C)S(=O)(=O)c1cccc(NC(=O)Cc2ccsc2)c1 | -1.21 | 
Cc1ccc(OCCC(=O)Nc2ccc(S(=O)(=O)Nc3nccs3)cc2)cc1 | -1.25 | 
NC(=O)C1CCN(CC(O)CSc2ccc(F)cc2)CC1 (stereo unspecified) | 5.2 | 
CN(C(=O)COc1nnc(-c2cccs2)c(-c2cccs2)n1)c1ccccc1 |  | 23.1 µM (active)
O=C(Nc1nc2ccc(F)cc2s1)c1nc(SCc2ccccc2F)ncc1Cl | -22.7 | 
Cc1ccc(/C=N/NC(=O)CSc2nc3ccccc3o2)cc1 |  | 18.4 µM (active)
Cc1onc(-c2ccccc2)c1C(=O)N1CCOCC1 | 2.28 | 
O=C(O)c1ccccc1Cc1ccc(F)c2ccccc12 | 49.6 | 
CCCCOc1ccc(C(=O)NN2CCN(C)CC2)cc1 | -8.94 | 
CCOC(=O)c1c(C)oc2nc(C)nc(N3CCN(c4ccc(OC)cc4)CC3)c12 |  | 7.31 µM (active)
Cc1ccc2cccc(NC(=O)c3ccc(OC(C)C)cc3)c2n1 |  | 18.4 µM (active)
COCCNC(=S)Nc1cc(S(=O)(=O)N2CCOCC2)ccc1N1CCCCC1 |  | 20.6 µM (active)
Nn1c(SCC(=O)Nc2ccc3c(c2)CCC3)nnc1C1CC1 | 4.68 | 
Cc1c(C(=O)NCC2CC2)sc(=O)n1Cc1cccc(F)c1 | -13.6 | 
Cc1ccc(C(=O)NCC(=O)OCc2nnc(-c3ccccc3)o2)cc1 | 8.86 | 
Cc1ccc(S(=O)(=O)NCCC(=O)NC2CCN(Cc3ccccc3)CC2)cc1 | -19.8 | 
Cn1c(=O)c2c(ncn2CC(COCc2ccccc2Cl)OCc2ccccc2Cl)n(C)c1=O (stereo unspecified) |  | 25.9 µM (active)
COc1ccc(NC(=O)c2cc(=O)[nH]c3ccccc23)cc1S(=O)(=O)N1CCOCC1 | -6.57 | 
NS(=O)(=O)c1ccc(CCNC(=O)CN2C(=O)c3ccccc3S2(=O)=O)cc1 | -9.69 | 
COc1cc(OC)cc(-c2sc3ccc(OC)cc3c2-c2ccc3cc[nH]c3c2)c1 | 2.8 | 
CC[C@]12c3[nH]c4ccc(Cl)cc4c3CCN1C(=O)[C@@H](CC(=O)NCCCOC)C[C@@H]2C(=O)N1CCN(C(=O)c2ccco2)CC1 | -26.2 | 
CC(C)NC(=O)NC(=O)CSc1nnc(-c2ccccc2F)n1N | -22.8 | 

Compound | activity change, negative = growth inhibition [%] | Potency
Cc1c(Cc2ccccc2)c(=O)oc2cc(OCC(N)=O)ccc12 | -3.22 | 
CCc1nnc(NS(=O)(=O)c2ccc(N=Cc3c(C)[nH]n(-c4ccc(C)cc4)c3=O)cc2)s1 |  | 11.6 µM (active)
C/C(=N/NS(=O)(=O)c1ccccc1)c1ccc(NC(=O)C(F)(F)F)cc1 | -2.7 | 
COc1ccc(NC(=O)CCS(=O)(=O)c2cc3c(cc2Cl)NC(=O)CO3)cc1OC | -12.9 | 
OCCN1CCN(CCO)C1=S | 5.79 | 
COc1ccc(OCC(=O)NCCS(=O)(=O)N2CCN(c3ccc(F)cc3)CC2)cc1 | -11.2 | 
COc1ccc(NC(=O)CN2C(=O)NC(C)(c3ccccc3)C2=O)cn1 (stereo unspecified) | -5.76 | 
COc1ccc(C(=O)NN(C)c2nc(-c3ccccc3)cc(C)c2S(C)(=O)=O)cc1 |  | 16.4 µM (active)
COc1ccccc1C(=O)NC(CCSC)C(=O)NNC(=O)c1ccccc1C (stereo unspecified) |  | inactive
O=C(NC(=S)Nc1ccc(Cl)c(C(=O)O)c1)c1cncc(Br)c1 | 2.05 | 
CCN(CC)S(=O)(=O)c1ccc(N(C)Cc2cccc(OC)c2OC)nc1 |  | 23.1 µM (active)
O=C(CCN1C(=O)C2CCCCC2C1=O)Nc1ccc(OC(F)F)cc1 (stereo unspecified) | 0.993 | 
N/C(=N\OC(=O)c1ccc2c(c1)OCO2)c1ccc(Br)cc1 | -16.9 | 
O=C(NCC1Cc2cc(F)cc(-c3cnccn3)c2O1)C1COc2ccccc2O1 (stereo unspecified) | 16.4 | 
COc1ccccc1NC(=O)CCC(=O)OC(C)C(=O)c1ccccc1 (stereo unspecified) | 3.03 | 
COc1ccc2[nH]cc(CCNc3cc(-c4ccccc4CN(C)C)ncn3)c2c1 | -26.4 | 
O=C(O)Cc1ccc(NC(=O)Nc2cccc3ccccc23)cc1 | 3.51 | 
CC1C(=O)Nc2ccccc2N1C(=O)c1c(F)cccc1F (stereo unspecified) | -18.3 | 
CC1(C)CC(N(Cc2ccccc2)C(=O)Cc2ccccc2)CCO1 (stereo unspecified) | -23 | 
Cc1ccc(C(=O)N/C(=C/c2ccco2)C(=O)NCCc2c[nH]c3ccccc23)cc1C | -41.2 | 
Cc1cccc(NC(=O)c2cc(S(=O)(=O)N3CCC4(CC3)OCCO4)ccc2F)c1 | 3.62 | 
Cc1noc(C)c1COc1ccccc1C(=O)N(C)CC(=O)Nc1cccc(F)c1 | -23.1 | 
COc1ccc(NC(=O)CN(C)C(=O)/C=C/c2cn(Cc3ccccc3)nc2-c2cccnc2)cc1 | -17.9 | 
COCCN(C(=O)CCC(=O)Nc1nccs1)C(C(=O)NC(C)(C)C)c1ccc(Cl)cc1 (stereo unspecified) | -4.68 | 
Cc1ccc(C(=O)NCCNS(=O)(=O)c2ccccc2)cc1 | -14.4 | 
